# ± gives the standard deviation. The full ranking holds about 6,200 sequences; the median of “pre-steady-state target cleavage rate” is about 0.29, and the highest 2% start at about 2. This excerpt belongs to a sample that is enriched for the highest values.
# Tested on: MIWI (PIWIL1) piRISC loaded with piRNA #1 (30 nt)
# Assay: pre-steady-state target cleavage rate (min^-1); MIWI and MILI are mouse PIWI proteins and EfPiwi is from a freshwater sponge; tags in brackets are library labels; higher = faster piRNA-guided slicing of the target
# Conditions: guide: piRNA #1 5'p-UGAGGUAGUAGGUUGUAUAGUAUCCAGAGG; auxiliary factor: 500 nM mouse GTSF1
# Description: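 Cleave-'n-Seq: a library of target RNAs (target site embedded in constant flanks, ACAGCATTCCGCGTTAGTGATATCCG... 5' flank; DNA-blocked outside the site) at 0.1 nM was incubated with 1 nM active mouse MILI or MIWI piRISC (synthetic 5'-monophosphorylated piRNA guide) with or without 500 nM mouse GTSF1 at 33 °C for 1 min to 16 h. Uncleaved targets were sequenced and normalised to non-target controls, and the pooled three trials were fitted to a burst-and-steady-state model to give the pre-steady-state cleavage rate (min^-1; k3 is constrained to at most 1e-4). Sequence is the target site only; target names encode pairing extent (gX:gY) and contiguous / 1-mismatch / 2-mismatch / bulge geometry. Fits with R² ≤ 0 are excluded.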
row,Sequence,pre-steady-state target cleavage rate
1,GGUCUGGAUACUAUACAACGUUCUACCUCA,0.117 ± 0.014
2,CCUCUGAUACUAUACAACCUACUACCUCA,2.11 ± 0.12
3,GGUCUGGAAUACUAUACAACCUACUACCUCA,1.83 ± 0.11
4,GGUCUGCAUUCUAUACAACCUACUACCUCA,1.51 ± 0.11
5,GGAGACCUAAAUAUACAACCUACUACCUCA,0.106 ± 0.021
6,GGUCUCGAUACUAUUCAACCUACUACCUCA,1.86 ± 0.12
7,CCUCUGGUUACUAAACAACCUACUACCUCA,2.34 ± 0.16
8,CCUCUGGAUACUAUUCAACCUACUAGCUCA,1.37 ± 0.12
9,CCUCUUGAUACUAUACAACCUACUACCUCA,2.33 ± 0.14
10,GGAGUGGAUAGUAUACAACCUACUAGCUCA,0.0218 ± 0.0063
11,GGUCUGCAUACUAUACAACCUACUACCUGA,0.677 ± 0.13
12,GGAGACCUAACUAUACUACCUUCUACCUCA,0.00903 ± 0.0034
13,GGAGAGGAUACUAUUCAACCUACUACCUCA,1.23 ± 0.062
14,GGUCCUGGAUACUAUACAACCUACUACCUCA,1.97 ± 0.099
15,GGAGACCAUACUAUACAUCCUAGUACCUCA,0.343 ± 0.029
16,GCUCUGGAUACUAUACAACCUACUACCUCCA,2.15 ± 0.14
17,GCUACUGGAUACUAUACAACCUACUACCUCA,2.14 ± 0.13
18,GGUCUGGUACUAUACAACCUACUACCUCA,1.73 ± 0.11
19,GGAGUGGAUACUAUACAAGCUACUUCCUCA,0.374 ± 0.031
20,CCUUUGGAUACUAUACAACCUACUACCUCA,2.3 ± 0.12
21,GCUCAGGAUACUAUACAACCUACUACCUGA,0.681 ± 0.042
22,CCUCUGGCUACUAUACAACCUACUACCUCA,2.25 ± 0.11
23,GGAGACCUAUCUAUACAACCUACUACCUUA,0.905 ± 0.069
24,GCUGCUGGAUACUAUACAACCUACUACCUCA,2.01 ± 0.14
25,GGUCUGCAUACAAUACAACCUACUACCUCA,1.45 ± 0.11
26,CCUCUGGAUACGAUACAACCUACUACCUCA,2.07 ± 0.11

row,Sequence,pre-steady-state target cleavage rate
1,CCUCUGAGAUACUAUACAACCUACUACCUCA,0.572 ± 0.056
2,GCUCUGGAUAUAUACAACCUACUACCUCA,1.62 ± 0.086
3,GGAGACCUAUCUAUACUACCUACUACCUCA,0.0899 ± 0.011
4,CGCUCUGGAUACUAUACAACCUACUACCUCA,2.27 ± 0.14
5,GCUCUGCUUACUAUACAACCUACUACCUCA,1.96 ± 0.12
6,GGGCUGGAUACUAUACAACCUACUACCUCA,1.9 ± 0.12
7,GGAGUGGAUACUAUACCAACCUACUACCUCA,0.0192 ± 0.0054
8,GCUCUAGAUACUAUACAACCUACUACCUCA,2.09 ± 0.12
9,GCUCUGCAUACUAUUCAACCUACUACCUCA,1.93 ± 0.12
10,GCUCUGGAUACUACACAACCUACUACCUCA,1.89 ± 0.095
11,CCUCUGGAUACUAUACUACCUACUACCACA,1.68 ± 0.12
12,CCUCUGGAUACUAUAUAACCUACUACCUCA,2.07 ± 0.12
13,GGACUGGAUACUAUACUACCUACAACCUCA,0.39 ± 0.057
14,CCACAGGAUACUAUACAACCUACUACCUCA,1.87 ± 0.13
15,CCUCUGGAUACUAUAGAACCUACUACCACA,0.372 ± 0.042
16,GGAGACCAUACUAAACAACCUACUACCUGA,0.604 ± 0.08
17,GGACUGGAUACCUAUACAACCUACUACCUCA,1.15 ± 0.095
18,GCUGACGAUACUAUACAACCUACUACCUCA,1.84 ± 0.1
19,GGAGUGGAUAUUAUACAACCUACUACCUCA,1.48 ± 0.072
20,GGAGACCAUACUAUACAACCUACUACCAUCA,1.35 ± 0.087
21,GGAGACCUAUCUAUACAACCUACUUCCUGA,0.0338 ± 0.01
22,CCUGACGAUACUAUACAACCUACUACCUCA,2.06 ± 0.12
23,GGUCAGGAUACUAUACAACCUACUAGCUCA,0.255 ± 0.033
24,CCUCAGGAUACUAUACAACCUACUACCACA,2.43 ± 0.17
25,GGAGACCAAACUAUACAUCCUACUACCUCA,0.513 ± 0.06
26,GGAGACCUUACUAUUCAACCUAGUACCUCA,0.395 ± 0.04

row,Sequence,pre-steady-state target cleavage rate
1,GGAGUGGAUACUAUACUACCUAGUACCUCA,0.283 ± 0.04
2,GCUAUGGAUACUAUACAACCUACUACCUCA,1.93 ± 0.092
3,GCUUCUGGAUACUAUACAACCUACUACCUCA,1.94 ± 0.091
4,GGAGAGGAAACUAUACAACGUACUACCUCA,0.27 ± 0.037
5,GGAGACCUAUCUUUACAACCUACUACCACA,0.129 ± 0.03
6,CCUCUGGAUACUAUACAACCUACCUACCUCA,1.8 ± 0.11
7,GGAGACCUAUGAUAUCAACCUACUACCUACA,< 0.0001
8,GGAGACCUAUCUUUACAACCUACUACCUGA,0.101 ± 0.025
9,GCUCUCGAUAGUAUACAACCUACUACCUCA,1.95 ± 0.13
10,GGAGAGAGAUACUAUACAACCUACUACCUCA,2.02 ± 0.12
11,GGAGACCUAUCUAUACUACCUACAACCUCA,0.0031 ± 0.0021
12,GGAGACCUAUGAUAUGUUGCUCACUACCUCA,0.00246 ± 0.0017
13,GGAGUCGAUACUAUACAACCUACUACCUCA,1.47 ± 0.091
14,GGAGUGAGAUACUAUACAACCUACUACCUCA,1.77 ± 0.094
15,GCUCACCAUACUAUACAACCUACUACCUCA,1.87 ± 0.13
16,GGAGAGGAUACUAUACAACCUACCUACCUCA,1.05 ± 0.059
17,CCUCUGGAUACUAAACUACCUACUACCUCA,1.24 ± 0.098
18,GGAGACCUAUCUAUACAACCUACUACACUCA,0.634 ± 0.061
19,GGACUGGAUACUUAUCAACCUACUACCUCA,0.719 ± 0.1
20,GGUCUCGAUACUAUACAACCUACUACCACA,0.758 ± 0.064
21,GGAGUGGAUUCAAUACAACCUACUACCUCA,1.02 ± 0.071
22,GGACUUGAUACUAUACAACCUACUACCUCA,1.73 ± 0.12
23,GCUCUCCUUACUAUACAACCUACUACCUCA,1.85 ± 0.12
24,GCUCUGGAUACUAUACAACCUACUACCUCU [g2:g29:cont:t1U],2.16 ± 0.13
25,GCUCUGGAUACUAUCACAACCUACUACCUCA,1.62 ± 0.12
